Assay outcomes (PubChem BioAssay)
Most compounds without a hit are left out; they make up all but 0.95% or so of the library.
ugtP null kill = kills S. aureus RN4220 lacking UgtP | growth inhibition, % (concentration not given with the values) | 330,000 compounds, 0.54% hits | S. aureus RN4220 ugtP deletion, OD600 growth, 16 h; in the data active means growth inhibition above about 68%;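 further: plate controls were untreated wells for no effect and antibiotic for full effect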
PrPC TRFRET = reduces human prion protein on the cell surface. inhibition, % at 13.8 µM. cell surface PrPC, TR-FRET read-out. 370,000 compounds, 0.43% hits. P04156; in the data active means inhibition above about 24%; further: 0% = median of the test wells and 100% = reference compound wells
Sa RN4220 lethal = kills Staphylococcus aureus RN4220; inhibition, % (no concentration beside the values); AID 1259311; S. aureus RN4220 growth, OD600, 16 h; 330,000 compounds, 0.33% hits; in the data active means inhibition above about 85%;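 further: plate controls were untreated cells for no effect and reference antibiotic for full effect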
BJeLR viability = BJeLR cell viability loss | BJeLR (HRASV12) viability, CellTiter-Glo ATP luminescence, 48 h | inhibition, % (no concentration beside the values) | 300,000 compounds, 0.17% hits | AID 1554; in the data active means inhibition above about 50%
PrPC confirm = confirmation of inhibitors of cell surface human prion protein | shares compounds with PrPC TRFRET | cell surface PrPC level, TR-FRET | inhibition, % at 13.8 µM | 1,500 compounds, 65% hits | AID 743200; in the data active means inhibition above about 25%
LD9 cytotox = kills or reduces viability of LD9 cells in PrPc counter-screen | shares compounds with PrPC TRFRET | LD9 cells cytotoxicity, luminescence viability | inhibition, % at 13.8 µM | 1,500 compounds, 29% hits; in the data active means inhibition above about 9.5%
* hit, by the source's call; / = not tested or not shown.

SMILES	ugtP null kill	PrPC TRFRET	Sa RN4220 lethal	BJeLR viability	PrPC confirm	LD9 cytotox
O=[N+]([O-])c1ccccc1S(=O)(=O)Nc1ccc(S(=O)(=O)Nc2nccs2)cc1	94.9*	2.2	-3.1	-4.0	/	/
O=C(COc1nsnc1N1CCOCC1)Nc1ccc(Cl)cc1	-4.4	25.6*	5.3	-1.8	8.3	-2.8
C/C(C=NNc1ccc2nncn2n1)=C\c1ccccc1	-20.4	/	-0.6	/	/	/
Clc1ccc(N=NN2CCOCC2)cc1	12.3	-3.1	14.1	-4.3	/	/
CN=C(Nc1cccc(Cl)c1)SC1CC(=O)N(c2ccc(OC)cc2)C1=O (configuration not stated)	-4.9	29.5*	-1.5	-0.8	1.6	-2.2
COc1cc(CCCN2C(=S)NCC2CCCCN)cc(OC)c1OC (configuration not stated)	1.5	/	3.5	/	/	/
O=C(Nc1ccccc1)c1ccc(CSc2ncccn2)cc1	9.9	36.8*	0.0	12.4	38.2*	1.7
Cc1c([N+](=O)[O-])c(C/C=N/O)nn1C	/	33.0*	/	-11.0	6.9	-2.7
COc1ccc(C(C)=NNC(=O)c2ccccc2N)cc1	7.1	/	0.1	/	/	/
O=C(c1ccccc1)c1nn(-c2ccccc2)c(=O)cc1C(F)(F)F	51.2	-8.9	-3.7	3.9	/	/
Cc1c(C(=O)c2ccccc2C(=O)O)sc2ccccc12	-3.0	33.3*	8.3	6.0	54.3*	-5.8
OC(CNCCC1C=Nc2ccccc21)Cn1c2ccc(Cl)cc2c2cc(Cl)ccc21 (configuration not stated)	100.8*	-8.4	100.5*	105.3*	/	/
CC(C)(C)c1ccc(S(=O)(=O)Nc2ccc(Cc3ccncc3)cc2)cc1	-8.5	28.4*	4.1	-2.4	44.1*	6.7
Cn1c(=O)cc(OCCCC(=O)Nc2cc(-c3cn[nH]c3)ccn2)c2ccccc21	/	35.2*	/	/	41.3*	24.3*
COc1ccc(C(C)(C)C)cc1NC(=O)Nc1ccc2c(c1)OCO2	21.4	24.9*	-12.3	-4.5	16.4	-0.9
CN(C)c1ccc(C=NNC(=O)CN(c2cccc(Cl)c2)S(C)(=O)=O)cc1Br	-8.9	/	-1.8	/	/	/
CC1(C)SC2C(NC(=O)Cc3ccccc3)C(=O)N2C1C(=O)O (configuration not stated)	98.8*	/	100.4*	/	/	/
COc1cc(NC(=O)Nc2ccc3c(c2)OCO3)cc(OC)c1OC	4.6	3.5	2.4	-0.5	/	/
CN(CC(=O)Nc1c(Cl)cccc1Cl)C(=O)c1cc(-c2cccs2)nn1-c1ccccc1	/	23.0	/	11.0	/	/
CC(C)=CCC[C@@]1(C(=O)O)[C@H]2CC=C(CO)[C@@H]1CC/C(C)=C/CC/C(C)=C/C2	/	24.4*	/	/	27.1*	11.8*
CCOC(=O)CSc1nc(-c2ccccc2)nc2ccc(F)cc12	13.1	26.1*	4.3	-4.8	104.6*	4.8
COc1cc(-c2nc3ccccn3c2NCc2ccccc2)ccc1SC1CCCCC1	-18.6	/	3.1	7.5	/	/
OC(CNCC1CCCO1)Cn1c2ccc(Cl)cc2c2cc(Cl)ccc21 (configuration not stated)	-18.5	-12.9	47.7	6.2	/	/
O=C(NC(=S)NCc1ccccc1)c1ccccc1F	4.3	-0.3	0.4	10.1	/	/
O=C(NN=Cc1ccncc1)c1cc2ccccc2cc1O	5.0	/	-3.8	/	/	/
SMILES	ugtP null kill	PrPC TRFRET	Sa RN4220 lethal	BJeLR viability	PrPC confirm	LD9 cytotox
COc1c(F)cc2[nH]c3c(c2c1F)CCNC3=O	0.4	30.2*	10.0	-2.2	6.2	-4.8
Cc1ccc(S(=O)(=O)Nc2cccc3cccnc23)cc1	/	38.9*	/	1.6	71.8*	82.3*
Oc1cc2c(cc1O)C1c3ccc(O)c(O)c3OCC1(O)C2 (configuration not stated)	-19.3	41.5*	27.8	/	55.5*	-0.9
CC[C@@H]1C[C@H]2CC[C@H](O2)[C@H](C)C(=O)O[C@@H](C)C[C@@H]2CC[C@@H](O2)[C@@H](C)C(=O)O[C@H](C)C[C@H]2CC[C@H](O2)[C@H](C)C(=O)O[C@@H](C)C[C@@H]2CC[C@@H](O2)[C@@H](C)C(=O)O1	/	38.7*	/	/	56.1*	54.8*
O=C1C=C(c2ccc3c(c2)OCO3)CC(c2ccc(F)cc2)C1 (configuration not stated)	-2.3	/	2.6	/	/	/
CC(NC(N)=O)C12CC3CC(CC(C3)C1)C2 (configuration not stated)	-0.2	0.1	1.2	-7.4	/	/
COc1cccc2c(NN=Cc3ccco3)cc(C)nc12	6.4	/	4.4	/	/	/
CCN(CC)C(=O)CSc1nc(COc2ccccc2)nc2ccccc12	-3.6	-5.5	-7.4	-10.4	/	/
Cc1cccc(/C=C(\c2nc3ccccc3[nH]2)S(=O)(=O)c2ccccc2)c1	-7.3	25.0*	6.9	1.1	17.0	21.8*
CC1(C)SC2C(NC(=O)C3(N)CCCCC3)C(=O)N2C1C(=O)O (configuration not stated)	100.6*	0.8	100.4*	/	/	/
CC(=O)c1cccc(NC(=O)C2=CN3CCS(=O)(=O)N=C3C=C2)c1	5.2	46.1*	5.1	/	45.5*	5.1
Cc1ccc(CSC(Nc2ccc(F)cc2)=C(C#N)C#N)cc1	97.5*	32.9*	97.5*	42.3	36.2*	24.7*
Cc1c(C(=O)O)oc2c1C(=NO)CC(C)(C)C2	11.0	/	7.2	/	/	/
CSc1cccc(NS(=O)(=O)c2ccc3c(c2)CCN3C(C)=O)c1	2.6	25.3*	9.1	17.5	20.9	14.6*
O=C(CC1CC=CCC(Cc2ccc(F)cc2)C(=O)OCC2CCCN2C1=O)NC(CO)Cc1ccccc1 (configuration not stated)	1.6	/	4.7	/	/	/
Nc1ncnc2c1ncn2[C@@H]1O[C@H](CO)[C@@H](O)[C@@H]1O	/	8.5	/	12.8	/	/
CC(=O)N1c2ccc(S(=O)(=O)N3CCCC(C(=O)Nc4cc(C)cc(C)c4)C3)cc2CC1C (configuration not stated)	8.1	35.5*	-1.7	7.2	57.9*	-4.6
O=C(Nc1ccccc1F)c1ccc(CSc2ncccn2)cc1	-5.6	14.6	-3.0	-1.3	/	/
O=C(O)c1ccc(NC(=O)C2CC=CCC2C(=O)O)cc1 (configuration not stated)	-4.0	31.4*	2.4	8.5	6.1	-1.4
CCN=C1NC(c2ccccc2)C(C(=O)OC)=C(C)N1Cc1ccc(C(F)(F)F)cc1 (configuration not stated)	/	-11.6	/	/	/	/
NC(N)=NN=Cc1ccc(OCc2ccccc2)cc1	-7.0	/	7.9	/	/	/
